Binding signal data for 43 sequences are collected here from PMC7819943, “Rice protein-binding microarrays: a tool to detect cis-acting elements near promoter regions in rice”.

The full ranking holds about 39,000 sequences; the median of “fluorescence intensity (a.u.)” is about 4,300, and the highest 2% start at about 39,000. The list comes from a sample in which the highest values are over-represented; it also holds similar and randomly drawn sequences.

The assay concerns the target T1, OsSMF1 (Oryza sativa, UniProt Q6ZLB0 1-436).
T1 sequence: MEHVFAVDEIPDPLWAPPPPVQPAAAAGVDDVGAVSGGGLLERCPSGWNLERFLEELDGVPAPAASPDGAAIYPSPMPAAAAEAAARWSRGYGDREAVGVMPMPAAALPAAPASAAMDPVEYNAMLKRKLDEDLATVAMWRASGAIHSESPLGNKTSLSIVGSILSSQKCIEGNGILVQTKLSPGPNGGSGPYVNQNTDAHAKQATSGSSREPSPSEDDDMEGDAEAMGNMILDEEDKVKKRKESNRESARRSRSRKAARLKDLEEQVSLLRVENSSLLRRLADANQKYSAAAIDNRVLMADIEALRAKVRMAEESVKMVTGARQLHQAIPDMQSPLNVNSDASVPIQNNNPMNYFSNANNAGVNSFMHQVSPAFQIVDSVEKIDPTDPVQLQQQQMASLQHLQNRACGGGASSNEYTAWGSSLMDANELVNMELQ
As to the kind of experiment: protein-binding microarray (RPBM); PBS, 2% BSA, 51.3 ng/ul salmon testes DNA, 50 uM zinc acetate, 200 nM TF, 25 C, 1 h; high values mean tight binding. The conditions noted are these: protein: recombinant; tags: N-terminal polyhistidine and DsRed monomer fusion (pET32a); chain copies: 2; label: CyDye5-dUTP incorporated in the synthesized complementary strand; 3' TTTTT single-stranded linker to array surface; dsDNA, one strand shown. In a few lines:
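Per-feature fluorescence intensity (arbitrary units), read on an Axon 4000B scanner, is the binding signal. Transcription factors carrying an N-terminal polyhistidine tag and DsRed fusion were expressed in E. coli BL21-CodonPlus and purified on Ni–NTA. A custom Agilent array, made double-stranded by primer extension with Cy5-dUTP and blocked with 2% BSA, was incubated with 200 nM protein in PBS, 2% BSA, salmon testes DNA and 50 µM zinc acetate at 25 °C for 1 h and then washed.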
For “ACCAAACACCGCAAAATAAACAGTCATCCTCCGCACCGCGCGGAGTCACCTAGTGCAG”, the binding signal is 4480 fluorescence intensity (a.u.).

For “TGCGCCGCCGCCGCCGCCGCCGCTGCGGCGTGCATCCGCCCGGAGTCACCTAGTGCAG”, the binding signal is 37400 fluorescence intensity (a.u.).

Consider “GGAGAAAATTGCGGAGGGGATCCACAGTTCCAGCCGCGTGCGGAGTCACCTAGTGCAG”, for which the binding signal was 3190 fluorescence intensity (a.u.).

As for “AAAGGCACAGCAGGATGAAGATCTTGAAATGTTTCTTTGGCGGAGTCACCTAGTGCAG”, the binding signal was 6510 fluorescence intensity (a.u.).

As for “CGCCGGTGCTGATGCTGATCGATCTTACGTCGCGTCGCGACGGAGTCACCTAGTGCAG”, the binding signal was 3280 fluorescence intensity (a.u.).

In the case of “AGATCGACACGTTAGTCTACACACCTATGCGTGCCTATGCCGGAGTCACCTAGTGCAG”, the binding signal was 3580 fluorescence intensity (a.u.).

For “GGCAGCCATTCCCACCGCGCCACACGCGCCACACGCCCCGCGGAGTCACCTAGTGCAG”, the binding signal is 3240 fluorescence intensity (a.u.).

As to “AAACAAAGTGGCACAGATAAAATGGAACATAGAAGTGGCACGGAGTCACCTAGTGCAG”, the binding signal was 40700 fluorescence intensity (a.u.).

In the case of “TTAGATGAAACCACGATTTGTCAAAATGCATCCAAAACTTCGGAGTCACCTAGTGCAG”, the binding signal is 43100 fluorescence intensity (a.u.).

Regarding “TGGGGCCGTGAGGCCACGTGCCCGGCATGCCACGGTGGAGCGGAGTCACCTAGTGCAG”, the binding signal was 10000 fluorescence intensity (a.u.).

As for “AACGTCAAGTACTCACGTGGTCCACGAATATTTAAGCCTACGGAGTCACCTAGTGCAG”, the binding signal was 4480 fluorescence intensity (a.u.).

On to “GTTCAGCTATCAAAGTCCCTGAATAGTTTAGATTTACATTCGGAGTCACCTAGTGCAG”, for which the binding signal was 14100 fluorescence intensity (a.u.).

On to “AAATAATTTATGAATAAAACTTTTATCTACGTGTTCTTAACGGAGTCACCTAGTGCAG”, for which the binding signal is 4110 fluorescence intensity (a.u.).

“ACAGGTAGCTCCATATCTTGTTCATATTGACATACACAATCGGAGTCACCTAGTGCAG”: the binding signal was 31500 fluorescence intensity (a.u.).

In the case of “TAGTACCTTTACTTTTCAGTTTTCACCCCATGTGGCATACCGGAGTCACCTAGTGCAG”, the binding signal is 3620 fluorescence intensity (a.u.).

For the sequence “TATATTCGTGTCATTTAGATACCATACCACATCCTGCTACCGGAGTCACCTAGTGCAG”, the binding signal was 3240 fluorescence intensity (a.u.).

Take “TATACACCACGTTTGCTGGCTTGGCTTCCTTCCACACTCCCGGAGTCACCTAGTGCAG”: the binding signal is 4000 fluorescence intensity (a.u.).

On to “TCTCTTCCCCTCTCCGCGCCGCCCTCCGCCCCGCCCGCGGCGGAGTCACCTAGTGCAG”, for which the binding signal was 3270 fluorescence intensity (a.u.).

Turning to “CTCGCTCGCCTGCCTCCCCACCTCACCAGCTCACCCCACGCGGAGTCACCTAGTGCAG”, the binding signal was 4810 fluorescence intensity (a.u.).

Regarding “ATTATTAAAATATATAAATATTGAATTTAATAAAATAATTCGGAGTCACCTAGTGCAG”, the binding signal is 26400 fluorescence intensity (a.u.).

Consider “AGCGACGAGTAAACAAAGCGCGGCGTAGCATGTGATGTGGCGGAGTCACCTAGTGCAG”, for which the binding signal is 4440 fluorescence intensity (a.u.).

As for “TTTGATCACCGGTCCGGTCTTAATAACTATGTGGCAGACGCGGAGTCACCTAGTGCAG”, the binding signal was 3660 fluorescence intensity (a.u.).

“TGTCGGTACTTTCATACGTCATCTATGTATGAGTCGGTTTCGGAGTCACCTAGTGCAG”: the binding signal is 10600 fluorescence intensity (a.u.).

Consider “CCCTCAAGGGCTCAAAACACTCAAACAGTTCTACATATATCGGAGTCACCTAGTGCAG”, for which the binding signal is 57600 fluorescence intensity (a.u.).

“GTTCCATTGGTTTGTAATAATGAAGCCTGCCTAGTGCTTTCGGAGTCACCTAGTGCAG”: the binding signal is 32100 fluorescence intensity (a.u.).

On to “GAGAGTCGCCTTGTCAACATATGGCAGATGCAGCTGGTGCCGGAGTCACCTAGTGCAG”, for which the binding signal is 61100 fluorescence intensity (a.u.).

Turning to “TCTTTGGATATAAAGCAACTACAATTTCAAAGGTAACCAACGGAGTCACCTAGTGCAG”, the binding signal was 3460 fluorescence intensity (a.u.).

In the case of “GCAGAGGCGGCGAGGCTCGGCTTCTTCTCGAACGGCGCCGCGGAGTCACCTAGTGCAG”, the binding signal is 27600 fluorescence intensity (a.u.).

Take “CTCTGGCGATGTGGCGTCTGGTCAAATTCATTGTCTCTACCGGAGTCACCTAGTGCAG”: the binding signal is 47900 fluorescence intensity (a.u.).

Consider “ATAAAGACCTAGTCAATGGAGTGCCACGTAGGCACCACGTCGGAGTCACCTAGTGCAG”, for which the binding signal was 39000 fluorescence intensity (a.u.).

As to “CCAACCATGCTTCGCAGTTGTCACAGAACGTCAACAGTGCCGGAGTCACCTAGTGCAG”, the binding signal was 3460 fluorescence intensity (a.u.).

For “TACATTTCTTTGACAAAACTTTTATAACCAGCTGATGTGGCGGAGTCACCTAGTGCAG”, the binding signal is 11400 fluorescence intensity (a.u.).

“GAACGGGACCAGCTACTATAGTGAAATTTAGATTTCAAAGCGGAGTCACCTAGTGCAG”: the binding signal is 42200 fluorescence intensity (a.u.).

As for “GGTTGTTCTAACAAATTGTTTATAAAACAATTTGATTTTGCGGAGTCACCTAGTGCAG”, the binding signal was 3570 fluorescence intensity (a.u.).

In the case of “AAAATAAAATTTATTAATAATATTTTATCTATATTTACGACGGAGTCACCTAGTGCAG”, the binding signal is 30400 fluorescence intensity (a.u.).

As for “GAGATGTCTGAACAAACAGATGGACGTGTAATGTTGTGGACGGAGTCACCTAGTGCAG”, the binding signal is 3400 fluorescence intensity (a.u.).

For the sequence “CCCACGGCGCAACGATGACGATGACGATGCCCTTCCGGCGCGGAGTCACCTAGTGCAG”, the binding signal is 46900 fluorescence intensity (a.u.).

For the sequence “AAATCAGGAAATGAAAAGCTAGGGTTTTAGGTATTGTAATCGGAGTCACCTAGTGCAG”, the binding signal was 40800 fluorescence intensity (a.u.).

With “CAATCTGTCATCTCTTTACCAGTCTCATTGACATGTGGGCCGGAGTCACCTAGTGCAG”, the binding signal is 3270 fluorescence intensity (a.u.).

In the case of “CTCACTGACGTAGGTTTATTGTACCTATTCTAATTAAGGCCGGAGTCACCTAGTGCAG”, the binding signal was 39400 fluorescence intensity (a.u.).

Turning to “GCGCGCCGTCGTGGCGCTGGCGGCCACCACGGTGGTCACCCGGAGTCACCTAGTGCAG”, the binding signal is 4120 fluorescence intensity (a.u.).

For “CATCAGATGCGCCCATCGCTTGAAGGAGAGACGCCGAGACCGGAGTCACCTAGTGCAG”, the binding signal is 27300 fluorescence intensity (a.u.).

In the case of “TATTTTATATTAGTGTTCAAACGTTCGATGTGACATGTGTCGGAGTCACCTAGTGCAG”, the binding signal is 3930 fluorescence intensity (a.u.).
